“And” between values parts separate entries of the source, which are not always exact repeats. Equal values may be shown once. Among all 290,000 compounds or so, about 370 (0.13%) were called active.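 How the source made its calls: active means spots per cell inhibited over 60%, with over 100 cells counted and total cytoplasm intensity under 500,000; inconclusive means wells with under 100 cells, flagged as likely toxic; inactive means the rest.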 What follows is part of a selection rich in actives, with near analogues and random picks from the rest. Results with a measured potency or affinity are listed apart. A structure can be active in one record and inactive in another.
The molecules below were run against G-protein coupled receptor 55 (Homo sapiens) (UniProt Q9Y2T6) (assay: GPR55 antagonists blocking LPI-driven arrestin recruitment, primary screen, imaging, U2OS, beta-arrestin-GFP, LPI agonist (AID 2013;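 further: U2OS cells stably carrying GPR55 and arrestin-GFP stimulated by 5 µM LPI near EC80; imaged beta-arrestin-GFP aggregate spots per cell after agonist stimulation; plate controls were LPI-stimulated DMSO wells for no effect and DMSO wells without LPI for full effect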)). Conditions: U2OS GPR55 beta-arrestin-GFP translocation imaging, LPI antagonism; at 10 µM; stronger effect = higher value.
Sequence of G-protein coupled receptor 55 (Homo sapiens) (Q9Y2T6 whole entry, looked up): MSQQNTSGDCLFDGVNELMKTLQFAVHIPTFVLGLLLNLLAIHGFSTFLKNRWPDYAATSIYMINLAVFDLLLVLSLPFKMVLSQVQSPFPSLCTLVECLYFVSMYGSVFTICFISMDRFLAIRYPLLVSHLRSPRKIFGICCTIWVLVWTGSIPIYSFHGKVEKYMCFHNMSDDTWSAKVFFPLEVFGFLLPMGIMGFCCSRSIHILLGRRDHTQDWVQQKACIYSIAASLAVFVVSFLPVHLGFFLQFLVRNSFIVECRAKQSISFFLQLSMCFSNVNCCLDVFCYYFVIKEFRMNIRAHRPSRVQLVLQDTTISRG
In the case of `COc1ccccc1NC(=O)CN1CCN(C2c3ccccc3-c3ccccc32)CC1`, the inhibition is reported as 59.8% (inactive). In the case of `O=C1Nc2ccccc2N(O)N1c1ccc(S(=O)(=O)N2CCCCCC2)cc1`, the inhibition is reported as 7.8% (inactive). For `COc1ccc(/C=c2\s/c(=C(/C#N)C(=O)NCc3ccco3)n(-c3ccccc3)c2=O)cc1`, the inhibition was 2.8% (inactive). For `Cc1cccc(C)c1NC(=O)CN(C)CC(=O)Nc1cc(Cl)ccc1C#N`, the inhibition was 6.8% (inactive). `COC(=O)c1cc2n3ccccc3c(C)c(-c3ccccc3)c-2c1C(=O)OC` was tested, and the inhibition was 6.5% (inactive). With `Cc1ccccc1NC(=O)CSc1nc2ccccc2o1` the inhibition was -27.6% (inactive). In the case of `COc1cccc(NC(=O)COC(=O)C2C3CC4OC(=O)C2C4C3)c1` (centres undefined), the inhibition is reported as 2.1% (inactive). In the case of `O=c1[nH]ncn1-c1ccccc1`, the inhibition is reported as 0.1% (inactive). With `Cc1ccc(-c2csc(N(CCCN3CCOCC3)C(=O)c3ccco3)n2)cc1` the inhibition was 21.7% (inactive). With `N/C(=N\O)c1ccccc1N1CCCCC1` the inhibition was -5% (inactive). `CCOc1ccc(NC(=O)c2c[nH]n3c(=O)cc(C4CCN(C(=O)OC(C)(C)C)CC4)nc23)cc1` was tested, and the inhibition was 16.4% (inactive). In the case of `CCS(=O)(=O)c1ccc(-c2csc(-c3ccccc3Cl)n2)c(Cl)c1Cl`, the inhibition is reported as -11.1% (inactive). For `COc1ccc(C)cc1Nc1n[n+](-c2ccccc2)c(-c2ccc(C(=O)O)cc2)s1`, the inhibition was 4.6% (inactive). In the case of `C/C(Cl)=C\CSc1nnc2n(N)c(=O)c3ccccc3n12`, the inhibition is reported as -16.2% (inactive). In the case of `CCOC(=O)N1CCC(=NNC(=O)Cn2ccc(C(F)(F)F)n2)CC1`, the inhibition is reported as -11.4% (inactive). In the case of `COc1ccc(/C=C2\SC(N)=NC2=O)cc1`, the inhibition is reported as -7% (inactive). In the case of `Cc1ccccc1NC(=O)Nc1cc(S(N)(=O)=O)ccc1C`, the inhibition is reported as -2.7% (inactive). `CC1CCN(C(=O)c2ccc([N+](=O)[O-])o2)CC1` was tested, and the inhibition was 5.5% (inactive). In the case of `COc1ccc(Cl)cc1C(=O)NCCN(C)C`, the inhibition is reported as -0.9% (inactive). `COc1ccc(NC(=O)/C(Cl)=C(/Cl)S(=O)(=O)Cc2ccc(C)cc2)cn1` was tested, and the inhibition was -0.1% (inactive). With `CCCN1C(=O)/C(=C/c2c(NCCCOCC)nc3c(C)cccn3c2=O)SC1=S` the inhibition was 8% (inactive). For `COc1ccc(OC)c(-c2csc(N(CC3CCCO3)C(=O)Cc3ccccc3)n2)c1` (centres undefined), the inhibition was 17.6% (inactive). In the case of `c1ccc(Nc2nc(NCc3ccco3)c3ccccc3n2)cc1`, the inhibition is reported as 73.7% (active). With `CCc1noc(C)c1C(=O)N1CC(C)OC(C)C1` (centres undefined) the inhibition was 22% (inactive). `Cc1c(N=C2N=C(NC(=O)NC(C)(C)C)c3ccccc32)c(=O)n(-c2ccccc2)n1C` was tested, and the inhibition was 1.4% (inactive). In the case of `O=C1NC2(CCCCCC2)N=C1c1ccc(Br)cc1`, the inhibition is reported as 2.5% (inactive). `Cc1ccc(NC(=O)CSc2nnc3n2CCCCC3)cc1` was tested, and the inhibition was 4.6% (inactive). In the case of `N[C@@H](Cc1cc(I)c(Oc2ccc(O)c(I)c2)c(I)c1)C(=O)O`, the inhibition is reported as 6.9% (inactive) and 99.2% (active). With `Oc1ccccc1C1=NN(c2ccccc2)C(c2ccc(F)cc2)C1` (centres undefined) the inhibition was -10.6% (inactive). In the case of `CC(NC(=O)CCc1nnc(CCCc2ccccc2)o1)c1ccccc1` (centres undefined), the inhibition is reported as -2.7% (inactive). With `CCOC(=O)CSc1nnc(Cn2nnc(-c3ccccc3)n2)n1CC` the inhibition was 16% (inactive). With `C/C(=C\c1ccccc1)C(=O)NCCCn1ccnc1` the inhibition was 9.4% (inactive). For `O=C(Nc1ccccc1O)c1ccc2c(c1)C(=O)N(Cc1ccco1)C2=O`, the inhibition was 1.9% (inactive). For `N#Cc1c(N)nc2c(c1-c1ccccc1)CCC2`, the inhibition was -2.3% (inactive). `O=C(NCCNC(=O)c1cc(Cl)ccc1Cl)c1ccccn1` was tested, and the inhibition was 3.4% (inactive). For `O=C(Nc1ccc(Nc2ccccc2)cc1)c1ccc(Cl)c([N+](=O)[O-])c1`, the inhibition was 12% (inactive). With `Cc1cc2c(cc1S(=O)(=O)Nc1ccc(F)cc1)n(C)c(=O)c(=O)n2C` the inhibition was 9.6% (inactive). With `CCOC(=O)C1=C(C)NC(C)=C(C(=O)OC)C1c1cccc(Cl)c1Cl` (centres undefined) the inhibition was 85.2% (active). In the case of `CCOc1ccc2oc(C(=O)NCC(C)(C)CN(C)C)c(C)c2c1`, the inhibition is reported as 13% (inactive). In the case of `COc1ccccc1C1C(C#N)=C(N)Oc2c1c(-c1ccccc1)nn2-c1ccccc1` (centres undefined), the inhibition is reported as 96.3% (active). In the case of `CC/C(=N/N=C(\CC)c1ccccc1)c1ccccc1`, the inhibition is reported as 20.4% (inactive). With `O=S(=O)(CCC1CCCCN1)c1ccccc1` (centres undefined) the inhibition was 0.5% (inactive). With `O=C(N/N=C/c1ccoc1)c1ccccc1O` the inhibition was -2.7% (inactive). With `COC(=O)C1=C(C)NC(=O)CC1c1cccc(Cl)c1Cl` (centres undefined) the inhibition was 10% (inactive). In the case of `O=C(NCC(=O)N1CCN(S(=O)(=O)/C=C/c2ccccc2)CC1)c1ccc(Cl)cc1`, the inhibition is reported as 10.1% (inactive). With `COCCNC(=O)c1ccccc1NC(=O)CN(c1ccc2c(c1)OCO2)S(C)(=O)=O` the inhibition was 6.3% (inactive). For `CC(=O)N1CCN(c2ccc(NC(=O)c3ccc([N+](=O)[O-])cc3Cl)cc2)CC1`, the inhibition was 3.5% (inactive). `Cc1cc(C(F)(F)F)n(-c2nc(C(=O)N/N=C/c3ccc(F)cc3)cs2)n1` was tested, and the inhibition was -8.1% (inactive). In the case of `O=C(NCCCn1ccnc1)c1cc(C2CC2)on1`, the inhibition is reported as -6.4% (inactive). `Cc1ccc(C(c2nnnn2C2CCCCC2)N2CCc3ccccc32)cc1` (centres undefined) was tested, and the inhibition was 4.6% (inactive). In the case of `COc1ccc(C(=S)N2CCOCC2)cc1OC(=O)c1ccc([N+](=O)[O-])cc1[N+](=O)[O-]`, the inhibition is reported as 6.8% (inactive). With `O=C(N/N=C/c1cccc([N+](=O)[O-])c1)c1cc(-c2ccc3c4c(cccc24)CC3)n[nH]1` the inhibition was -4.6% (inactive). For `CC1=Nc2cc(C(=O)NCCCOC(C)C)ccc2Sc2ccc(C)cc21`, the inhibition was 19.1% (inactive). For `O=C(NCc1ccco1)C(=O)NCC1OCCN1C(=O)c1ccc(Cl)cc1` (centres undefined), the inhibition was 2.4% (inactive). `CCCCCCCCOC(=O)CCc1c(C)[nH]c(=S)[nH]c1=O` was tested, and the inhibition was -16.9% (inactive). `COCCCn1c(=S)[nH]c2sc3c(c2c1=O)CCCS3` was tested, and the inhibition was -0.4% (inactive). For `O=C(O)c1cc(NS(=O)(=O)c2ccc(N3CCCCC3)c([N+](=O)[O-])c2)cc(C(=O)O)c1`, the inhibition was 5% (inactive). For `COc1ccc(CCn2c(C)cc(C(=O)COC(=O)c3ccc(NC(=O)CC#N)cc3)c2C)cc1`, the inhibition was -0.8% (inactive). With `CNC(=S)NC1(C)CCS(=O)(=O)C1` (centres undefined) the inhibition was -1.4% (inactive). In the case of `N=c1n(CC(=O)c2ccc([N+](=O)[O-])cc2)c2ccccc2n1Cc1ccc(Cl)cc1`, the inhibition is reported as 65.4% (active). `O=C(NCc1ccco1)C1(c2ccc(Br)cc2)CCCC1` was tested, and the inhibition was 1.4% (inactive). In the case of `N=c1c2c(ncn1Cc1ccco1)Oc1ccc3ccccc3c1C2c1ccccc1` (centres undefined), the inhibition is reported as 17.8% (inactive). `COc1ccccc1OCC(=O)N1CCN(C(=O)COc2ccccc2OC)CC1` was tested, and the inhibition was 2.2% (inactive). `Cc1ccc(OCC(=O)N/N=C/C=C/c2ccco2)cc1C` was tested, and the inhibition was -3.3% (inactive).
